Shiga toxin inh: inhibitors of Shiga toxin in Vero cells | AID 2315 | inhibition, % at 38.7 µM | 9.2% of 290,000 active | Vero cells, Shiga toxin protein synthesis inhibition reporter; in the data active = inhibition mostly above about 28%, no sharp cut-off; inactive = mostly below about 43%; note: 0% is about no effect
SARS PLpro yeast: SARS-CoV PLP inhibition in yeast; S. cerevisiae expressing SARS-CoV PLpro, growth rescue; Potency, µM (series often up to 32.9 µM), inactives show top-dose activity, positive = growth rescue, usual class: activators; 0.19% of 330,000 active; AID 485353; note: potency is the fitted concentration of half-maximal effect; 0% is about no effect; nearly all actives have a fitted effect of over 55% in size
NS1 function inh: inhibitors of influenza NS1 protein function; Potency, µM (series often up to 46.1 µM), inactives show top-dose activity, positive = more growth; 0.4% of 270,000 active; note: potency is the fitted concentration of half-maximal effect; actives are rising curves; nearly all actives have a fitted effect of over 50% in size
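Read-out: OD600 growth recovery of NS1-expressing budding yeast. Cells grown overnight at 30C in -URA glucose medium, washed, resuspended and diluted 1:100 in 2% galactose assay medium, pH 6.0. Same strain lacking NS1 served as positive control.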
Cycloheximide cs: counter-screen for Shiga toxin inhibitors: cycloheximide protein synthesis inhibition; cell reporter, cycloheximide protein synthesis inhibition counterscreen; 12% of 300,000 active; AID 2314; max response, %; in the data active = max response mostly above about 13%, no sharp cut-off; inactive = mostly below about 14%; note: read at 38.3 µM for the half of the compounds with a filed dose; 0% is about no effect
NS1 inh valid: influenza NS1 function inhibition validation | shares compounds with NS1 function inh | 1,400 tested, under 10 active | activity change, negative = inhibition, % at 32.9 µM | influenza NS1 function cell assay, 15-point titration; note: 0% is about no effect
Flu PR8 replic: influenza NS1 inhibitors: inhibition of influenza A/PR/8/34 replication; shares compounds with NS1 function inh; MDCK infected influenza A/PR/8/34, virus titer TCID50; active compounds read low; virus titer (log TCID50), log10 TCID50 at 5 µM; 30% of 95 active; call rule not given here
* marks the source's active call; other numbers are inactive results; ? = inconclusive; / = no result given. Hits are enriched below; roughly 12% of the tested compounds scored in any of these assays. Unless noted, calls come from the whole dose curve.

SMILES	Shiga toxin inh	SARS PLpro yeast	NS1 function inh	Cycloheximide cs	NS1 inh valid	others
COc1ccc2oc(/C=C/N(C)C)c(C(=O)c3ccc(Cl)cc3)c2c1	-1	16%	13µM*	3	-28
Cc1ccc(S(=O)(=O)N2CCC(C(=O)O)(c3ccccc3)CC2)cc1	/	/	-11%	/	/
Nc1ccc(C(=O)N/N=C/c2cn(Cc3cccc(F)c3)c3ccccc23)cc1	13	14%	-5%	12	/
O=C(Nc1ccc2c(c1)CCC2)c1cccc(S(=O)(=O)N2CCN(c3ccccc3)CC2)c1	-2	-2%	13µM*	-1	-18
COc1ccc(CCNC(=O)CSc2nnc3ccc(-c4cccnc4)nn23)cc1OC	20	0%	/	-2	/
CN1CCc2cc(NC(=O)Nc3cccnc3)ccc21	/	/	25µM*	/	0
Cc1ccc(C)c(OCCCC(=O)NC2CCCCC2)c1	/	-4%	-8%	-1	/
N#CC(C#N)=Cc1cccn1-c1ccc(S(N)(=O)=O)cc1	-7	0%	?	4	-9
CCOC(=O)c1c(C)[nH]c(C(=O)/C(C#N)=C/c2ccc(OCC)cc2)c1C	13	16%	4µM*	8	-21
CN(C(=O)Nc1ccccc1)C1CCCCC1	67	0%	0%	14	/
NNC(=O)CCc1nc2ccccc2[nH]1	-7	0%	/	5	/
Cc1cccc(NC(=O)c2cc(NC(=O)c3ccccc3)ccc2N2CCCCC2)c1	-3	-2%	?	-5	2	Flu PR8 replic=8.5
CC1Cc2nc(SCC(=O)Nc3ccc4c(c3)OCO4)n(Cc3ccccc3)c(=O)c2S1 (centres undefined)	83*	14%	11µM*	56*	31
CCC(C(=O)NCCN1CCN(C)CC1)n1c(C)c2cnn(-c3ccccc3)c(=O)c2c1C (centres undefined)	-17	-3%	?	7	0
CC(=O)Nc1ccc(NC(=O)C(C)OC(=O)c2cccc(S(=O)(=O)N3CCCC3)c2)cc1 (centres undefined)	/	0%	/	/	/
C/C=C/COC(=O)c1[nH]c2c(c1C)C(=O)CC(c1ccc(N(C)C)cc1)C2 (centres undefined)	20	-16%	13µM*	23*	?
CC1Cc2nc(SCC(N)=O)n(Cc3ccccc3)c(=O)c2S1 (centres undefined)	-5	6%	10%	-6	/
O=C(NCc1ccc2[nH]c3c(c2c1)CCCC3)c1ccc(S(=O)(=O)N2CCCCC2)cc1	-9	2%	5µM*	-2	6
Nc1nc(-c2cccnc2)nn1C(=O)c1ccc(Cl)cc1	16	2%	/	-1	/
CC1CC(C)CN(S(=O)(=O)N2CCC(C(=O)NCCc3ccccc3)CC2)C1 (centres undefined)	-7	1%	?	-4	-6
CCCC(C)c1nnc(NC(=O)CN2C(=O)c3ccccc3C2=O)s1 (centres undefined)	-21	4%	9%	-1	/
CCCNS(=O)(=O)c1cc2c3c(c1)CCN3C(=O)CC2	-11	-2%	-3%	-1	/
COc1ccc(-c2[nH]c3ccccc3c2SCCNC(=O)c2cc3ccccc3oc2=O)cc1	-12	7%	10µM*	-2	2
CCOC(=O)N1CCN(C(=O)CNC(=O)c2nn(-c3ccc(OC)c(Cl)c3)c(=O)c3ccccc23)CC1	8	2%	-3%	1	/
COc1cc(NS(=O)(=O)c2ccc(NC(=O)COc3ccccc3Cl)cc2)nc(OC)n1	0	8%	14µM*	1	-2
SMILES	Shiga toxin inh	SARS PLpro yeast	NS1 function inh	Cycloheximide cs	NS1 inh valid	others
O=[N+]([O-])c1cccc(C(=Nc2cccc(Cl)c2)NO)c1	-6	-2%	-7%	-3	/
CC1(c2ccc3ccccc3c2)NC(=O)N(CC(=O)Nc2cccc(S(=O)(=O)N3CCOCC3)c2)C1=O (centres undefined)	18	-3%	10µM*	-3	17	Flu PR8 replic=8.3
CC(=O)N1CCN=C1SCc1ccccc1F	-1	2%	1.3µM*	-2	5
CCN1CCN(CCNC(=O)c2ccc(CS(=O)(=O)c3c(Cl)cccc3Cl)o2)CC1	8	-3%	?	-4	-16
O=C(NNc1nc2cc3c(cc2s1)OCO3)c1ccc(F)cc1	68*	-11%	?	24*	-10
O=C(NC1CCCc2ccccc21)c1cccc(S(=O)(=O)N2CCN(c3ccccc3)CC2)c1 (centres undefined)	-15	?	11µM*	-1	6
CC1Cc2nc(SCC(=O)Nc3nccs3)n(Cc3ccccc3)c(=O)c2S1 (centres undefined)	-8	16%	20µM*	1	-17
CCOC(=O)Cc1csc(N/N=C/c2cccc([N+](=O)[O-])c2)n1	-5	14%	-11%	16	/
COc1ccccc1C(=O)NCCn1cc(SCC(=O)Nc2nnc(C)s2)c2ccccc21	-8	5%	13µM*	-4	11
CCOC(=O)c1cccc(NC(=S)NCc2ccc(C)cc2)c1	-2	-2%	-1%	-1	/
COc1ccc(S(=O)(=O)Nc2cc(C(=O)NC3CCCCCC3)ccc2N2CCOCC2)cc1	27	14%	10µM*	1	1
COc1cc(NC(=O)c2ccccc2)c(OC)cc1NC(C)=O	-4	-3%	?	-2	1
Cc1ccc(F)c([C@H]2[C@H]3C=CC[C@@H](C)[C@@H]3C(=O)N2Cc2ccccc2)c1	-4	-16%	?	-3	?	Flu PR8 replic=9
CCc1ccc(NC(=O)C(C)OC(=O)/C=C/c2ccc(O)c(OC)c2)cc1 (centres undefined)	/	5%	/	/	/
C[C@H](NC(=O)c1ccc(Cl)c(Cl)c1)c1ccc(-c2ccccc2)cc1	/	/	0%	/	/
C1=C(CCNC2=NCCCCC2)CCCC1	22	17%	20µM*	18	-11
Cn1c(SCC(=O)Nc2cccc3ccccc23)nc(O)cc1=O	10	4%	3.5µM*	-3	24
CCOc1ccc(OCCSc2nc3ccccc3[nH]2)cc1	19	-80%	-34%	19	/
